According to PubChem BioAssay AID1159580 (chemical genetic matrix, 2015):
About 2,000 (36%) of roughly 5,500 compounds were called active. Not shown: some 18% with an inconclusive outcome. This is one part of the list. A number with no mark means an inactive call. No stated cut-off is given here; in the data, active means normalized growth mostly below about 0.91 (no sharp cut-off); inconclusive means no clear call, values can overlap the other calls; inactive means mostly above about 0.92.

Assay: chemical genetic growth profiling, strain panel (AID 1159580);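 further: tested at 20 µM; growth read once vehicle control cultures reached saturation at 30 °C; 1 = growth at the plate median or of vehicle wells; lower values mean less growth of the strain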
Settings: growth OD

Question: Which results are given for `Cc1cc(/C=C/c2ccc3cc(N(C)C)ccc3[n+]2C)c(C)n1-c1ccccc1`?
Answer: normalized growth (S. cerevisiae deletion strains, locus YJR066W, strain TOR1, hits give low values): 0.948; normalized growth (S. cerevisiae deletion strains, locus YKL068W, hits give low values): 1.03; normalized growth (S. cerevisiae deletion strains, locus YKL085W, strain MDH1 (second series), hits give low values): 1.03; normalized growth (S. cerevisiae deletion strains, locus YKL085W, strain MDH1, hits give low values): 1.03; normalized growth (S. cerevisiae deletion strains, locus YKL160W, strain elf1, hits give low values): 0.829 (active); normalized growth (S. cerevisiae deletion strains, locus YKL190W, strain CNB1, hits give low values): 0.692 (active); normalized growth (S. cerevisiae deletion strains, locus YKR001C, strain vps1, hits give low values): 0.987; normalized growth (S. cerevisiae deletion strains, locus YKR026C, strain gcn3, hits give low values): 1.01; normalized growth (S. cerevisiae deletion strains, locus YKR091W, strain srl3, hits give low values): 1.02; normalized growth (S. cerevisiae deletion strains, locus YLL001W, strain dnm1, hits give low values): 0.934; normalized growth (S. cerevisiae deletion strains, locus YLL026W, hits give low values): 0.926 (active); normalized growth (S. cerevisiae deletion strains, locus YLL041C, strain sdh2, hits give low values): 1.03; normalized growth (S. cerevisiae deletion strains, locus YLR027C, strain aat2, hits give low values): 0.909 (active); normalized growth (S. cerevisiae deletion strains, locus YLR039C, strain RIC1, hits give low values): 0.703; normalized growth (S. cerevisiae deletion strains, locus YLR058C, strain SHM2, hits give low values): 0.887 (active); normalized growth (S. cerevisiae deletion strains, locus YLR102C, strain apc9, hits give low values): 1.01; normalized growth (S. cerevisiae deletion strains, locus YLR113W, strain HOG1, hits give low values): 1.02; normalized growth (S. cerevisiae deletion strains, locus YLR221C, strain rsa3, hits give low values): 0.905 (active); normalized growth (S. cerevisiae deletion strains, locus YLR258W, strain gsy2, hits give low values): 0.986; normalized growth (S. cerevisiae deletion strains, locus YLR262C, strain YPT6 (second series), hits give low values): 0.717 (active); normalized growth (S. cerevisiae deletion strains, locus YLR262C, strain YPT6, hits give low values): 0.776; normalized growth (S. cerevisiae deletion strains, locus YLR268W, strain sec22, hits give low values): 0.919; normalized growth (S. cerevisiae deletion strains, locus YLR320W, strain mms22, hits give low values): 0.797 (active); normalized growth (S. cerevisiae deletion strains, locus YLR330W, strain CHS5, hits give low values): 1; normalized growth (S. cerevisiae deletion strains, locus YLR342W, strain FKS1 (second series), hits give low values): 0.774 (active); normalized growth (S. cerevisiae deletion strains, locus YLR342W, strain FKS1, hits give low values): 0.832 (active); normalized growth (S. cerevisiae deletion strains, locus YLR357W, strain rsc2, hits give low values): 1.09; normalized growth (S. cerevisiae deletion strains, locus YLR370C, strain arc18, hits give low values): 0.986; normalized growth (S. cerevisiae deletion strains, locus YLR371W, strain rom2, hits give low values): 1.02; normalized growth (S. cerevisiae deletion strains, locus YLR384C, strain iki3, hits give low values): 1; normalized growth (S. cerevisiae deletion strains, locus YLR418C, strain cdc73, hits give low values): 0.385 (active); normalized growth (S. cerevisiae deletion strains, locus YML016C, strain PPZ1, hits give low values): 0.906 (active); normalized growth (S. cerevisiae deletion strains, locus YML032C, strain rad52, hits give low values): 0.947; normalized growth (S. cerevisiae deletion strains, locus YML120C, strain ndi1, hits give low values): 0.93; normalized growth (S. cerevisiae deletion strains, locus YML124C, strain tub3, hits give low values): 1.02; normalized growth (S. cerevisiae deletion strains, locus YMR058W, strain fet3, hits give low values): 0.863 (active); normalized growth (S. cerevisiae deletion strains, locus YMR078C, strain ctf18, hits give low values): 1.02; normalized growth (S. cerevisiae deletion strains, locus YMR125W, strain sto1, hits give low values): 0.819 (active); normalized growth (S. cerevisiae deletion strains, locus YMR129W, hits give low values): 0.874 (active); normalized growth (S. cerevisiae deletion strains, locus YMR205C, strain PFK2, hits give low values): 1.04; normalized growth (S. cerevisiae deletion strains, locus YMR223W, strain ubp8, hits give low values): 0.949; normalized growth (S. cerevisiae deletion strains, locus YMR231W, strain pep5, hits give low values): 1.01; normalized growth (S. cerevisiae deletion strains, locus YMR307W, strain GAS1, hits give low values): 0.583 (active); normalized growth (S. cerevisiae deletion strains, locus YNL067W, strain RPL9B, hits give low values): 0.842 (active); normalized growth (S. cerevisiae deletion strains, locus YNL071W, strain lat1, hits give low values): 0.762 (active); normalized growth (S. cerevisiae deletion strains, locus YNL128W, strain TEP1, hits give low values): 0.202 (active); normalized growth (S. cerevisiae deletion strains, locus YNL153C, strain GIM3, hits give low values): 0.709 (active); normalized growth (S. cerevisiae deletion strains, locus YNL183C, strain NPR1, hits give low values): 0.962; normalized growth (S. cerevisiae deletion strains, locus YNL209W, strain ssb2, hits give low values): 0.848 (active); normalized growth (S. cerevisiae deletion strains, locus YNL233W, strain BNI4, hits give low values): 0.749 (active); normalized growth (S. cerevisiae deletion strains, locus YNL248C, strain rpa49, hits give low values): 0.714 (active); normalized growth (S. cerevisiae deletion strains, locus YNL250W, strain rad50, hits give low values): 1.02; normalized growth (S. cerevisiae deletion strains, locus YNL271C, strain bni1, hits give low values): 1.02; normalized growth (S. cerevisiae deletion strains, locus YNL298W, strain CLA4, hits give low values): 1.01; normalized growth (S. cerevisiae deletion strains, locus YNL307C, strain MCK1, hits give low values): 0.863 (active); normalized growth (S. cerevisiae deletion strains, locus YNL322C, strain KRE1 (second series), hits give low values): 1.01; normalized growth (S. cerevisiae deletion strains, locus YNL322C, strain KRE1, hits give low values): 0.686 (active); normalized growth (S. cerevisiae deletion strains, locus YNR049C, strain mso1, hits give low values): 1.01; normalized growth (S. cerevisiae deletion strains, locus YNR052C, strain pop2, hits give low values): 0.731 (active); normalized growth (S. cerevisiae deletion strains, locus YOL006C, strain TOP1, hits give low values): 0.382 (active); normalized growth (S. cerevisiae deletion strains, locus YOL012C, strain htz1): 0.461; normalized growth (S. cerevisiae deletion strains, locus YOL147C, strain pex11, hits give low values): 0.999; normalized growth (S. cerevisiae deletion strains, locus YOR001W, strain rrp6, hits give low values): 0.954; normalized growth (S. cerevisiae deletion strains, locus YOR061W, strain CKA2, hits give low values): 0.909; normalized growth (S. cerevisiae deletion strains, locus YOR069W, strain VPS5, hits give low values): 0.995; normalized growth (S. cerevisiae deletion strains, locus YOR070C, strain gyp1, hits give low values): 0.91 (active); normalized growth (S. cerevisiae deletion strains, locus YOR080W, strain dia2, hits give low values): 0.892 (active); normalized growth (S. cerevisiae deletion strains, locus YOR083W, strain WHI5, hits give low values): 0.804 (active); normalized growth (S. cerevisiae deletion strains, locus YOR106W, strain vam3, hits give low values): 0.754 (active); normalized growth (S. cerevisiae deletion strains, locus YOR136W, strain idh2, hits give low values): 0.997; normalized growth (S. cerevisiae deletion strains, locus YOR144C, strain elg1, hits give low values): 1; normalized growth (S. cerevisiae deletion strains, locus YOR184W, strain ser1, hits give low values): 0.928; normalized growth (S. cerevisiae deletion strains, locus YOR231W, strain MKK1, hits give low values): 1.01; normalized growth (S. cerevisiae deletion strains, locus YOR265W, strain rbl2, hits give low values): 0.92 (active); normalized growth (S. cerevisiae deletion strains, locus YOR270C, strain vph1, hits give low values): 0.728 (active); normalized growth (S. cerevisiae deletion strains, locus YOR290C, strain snf2, hits give low values): 0.947; normalized growth (S. cerevisiae deletion strains, locus YOR316C, strain cot1, hits give low values): 1.01; normalized growth (S. cerevisiae deletion strains, locus YPL051W, strain arl3, hits give low values): 0.914 (active); normalized growth (S. cerevisiae deletion strains, locus YPL078C, strain atp4, hits give low values): 0.96; normalized growth (S. cerevisiae deletion strains, locus YPL106C, strain sse1, hits give low values): 0.468 (active); normalized growth (S. cerevisiae deletion strains, locus YPL240C, strain hsp82, hits give low values): 1.01; normalized growth (S. cerevisiae deletion strains, locus YPL256C, strain CLN2, hits give low values): 1.02; normalized growth (S. cerevisiae deletion strains, locus YPR119W, strain clb2, hits give low values): 1.01; normalized growth (S. cerevisiae deletion strains, locus YPR141C, strain kar3, hits give low values): 1.04; normalized growth (S. cerevisiae deletion strains, locus YPR163C, strain tif3, hits give low values): 1.01; normalized growth (S. cerevisiae deletion strains, locus YPR167C, strain met16, hits give low values): 0.989; normalized growth (S. cerevisiae deletion strains, strain wtn01, hits give low values): 0.775 (active); normalized growth (S. cerevisiae strains, strain wild type, hits give low values): 0.484 (active)
